Screening results from PubChem BioAssay.
CSC inhib: cancer stem cell inhibition. 300,000 tested, 1.1% active. cancer stem cell-like cells viability, luminescence. inhibition, % at 7.5 µM; in the data active = inhibition above about 75%; inconclusive = no clear call, values can overlap the other calls; tested in HMLE shEcad cells
PAX8 reporter: inhibitors of PAX8 transcriptional activity in RMG-I cells; 360,000 tested, 1.2% active; RMG-I TPO-luciferase reporter, SteadyGlo, 24 h; inhibition, % at 12.6 µM;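 active = mean replicate inhibition at least 60% with every replicate also reaching 60%; inconclusive = only one of the two criteria is met; inactive = mean below 60% and not all replicates reaching 60%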;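 also: luciferase light reporting Pax8 driven TPO promoter activity; plate controls were median of neutral control wells for no effect and mitoxantrone controls for full effect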
Mdm2-MdmX inh: human Mdm2/MdmX binding inhibition. O15151+Q00987. SaOS-2 split-luciferase Mdm2/MdmX complementation, luminescence. inhibition, % at 8 µM. 330,000 tested, 3% active. AID 485346;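 active = inhibition of at least 50% at 8 µM in the primary screen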
Gli-Sufu antag: antagonists of Gli-Sufu signaling; AID 588413; 340,000 tested, 0.74% active; Sufu-KO-LIGHT fibroblasts, Gli luciferase reporter luminescence; inhibition, % at 5 µM;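 active = inhibition above about 55%, limit read from the data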;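 also: 0% = DMSO-treated cells and 100% = wells with medium but no cells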
Shn3 inh set2: Schnurri-3 reporter inhibition in Clone20 osteoblasts | Clone20 osteoblast Shn3 3'UTR firefly luciferase, 24 h | inhibition, % at 12.5 µM | 360,000 tested, 0.52% active;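 active = mean inhibition of at least 75% with every replicate also reaching 75%; inconclusive = mean inhibition at least 75% but some replicate below; inactive = mean inhibition below 75%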;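 also: 0% = median of neutral control wells and 100% = pilot-screen positive control compound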
Beta cell apopt: beta cell apoptosis inhibition. INS-1E cytokine-induced death, ATP luminescence, 48 h; percent of positive-control rescue, neutral wells zero. protection from apoptosis, % (concentration not given with the values). 300,000 tested, 0.8% active. AID 435005;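 active = Every replicate reaches about 75%, or at least half do and their mean reaches it too, limit read from the data; inconclusive = At least half of replicates reach the limit but their mean does not; inactive = Under half of replicates reach the limit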;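 also: 0% = cytokine-treated negative control wells and 100% = positive control rescue; higher means more ATP so stronger rescue from cytokine killing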
* = called active by the depositor; ? = inconclusive; / = not tested or not shown; ! = a repeat was not active. In the library only some 4% were active in any assay of this set; here they are far more common.

SMILES | CSC inhib | PAX8 reporter | Mdm2-MdmX inh | Gli-Sufu antag | Shn3 inh set2 | Beta cell apopt
O=C1C=C(Nc2ccc(O)cc2)C(=O)c2ccccc21 | 105* | -25 | -25 | -1 | -39 | 100*
CC1(C)CC2(CC(c3ccccc3F)c3cc(Cl)c(O)cc3O2)NC(=S)N1 (stereo not given) | 16 | 11 | 24 | 3 | -1 | 8
CCCNC(=O)N1CC2(CN(S(=O)(=O)CC)C2)c2c(n(C)c3cc(OC)ccc23)[C@H]1CO | / | -10 | / | / | / | /
O=C(c1ccc(F)cc1)N1C[C@@H]2N[C@H](C1)C2c1ccc(-c2ccc(F)cc2)cc1 (stereo not given in full) | / | 84*! | / | / | / | /
Cc1ccc(NC(=O)/C=C/c2ccc([N+](=O)[O-])s2)cc1 | 10 | 39 | -14 | 18 | 16 | 4
C[C@H](CO)N1C[C@H](C)[C@@H](CN(C)S(=O)(=O)c2ccc(Cl)cc2)OCCCC[C@H](C)Oc2ccc(NC(=O)NC3CCCCC3)cc2C1=O | / | 15 | / | / | / | /
COc1ccc(NC(=O)N(C)C[C@H]2Oc3ccc(NC(=O)c4ccncc4)cc3CC(=O)N([C@H](C)CO)C[C@H]2C)cc1 | / | -16 | / | / | / | /
C[C@@H]1CN([C@H](C)CO)C(=O)Cc2cc(NC(=O)NC3CCCCC3)ccc2O[C@@H]1CN(C)C(=O)Nc1ccccc1 | / | -19 | / | / | / | /
CCOC(=O)CNS(=O)(=O)c1cc(-c2n[nH]c(=O)c3ccccc23)ccc1C | / | 2 | / | -4 | -11 | /
Cc1ccc(NCCN(C)C)c2c(=O)c3cc(O)ccc3sc12 | / | -13 | / | 66* | 42 | /
O=C([C@H]1[C@H](CO)[C@H]2Cn3c(ccc(C4=CCCC4)c3=O)[C@@H]1N2C(=O)c1ccncc1)N1CCOCC1 | / | -3 | / | / | / | /
COc1cnc(-c2ccccn2)nc1Sc1ccccc1 | 17 | -24 | 42 | 10 | 37 | 50
CN1c2ccc(-c3ccc(C#N)cc3)cc2[C@@H]2[C@@H](CCN2C(=O)NC2CCCCC2)[C@H]1CO | / | -2 | / | / | / | /
CC(=O)Oc1ccc(C2=NN(c3ccccc3)C(c3ccccc3)C2)cc1 (stereo not given) | 108* | -10 | 21 | 10 | -26 | 1
N#C[C@@H]1[C@@H](c2ccc(C#CC3CCCC3)cc2)[C@H](CO)N1C(=O)Nc1ccc(F)cc1 | / | 33 | / | / | / | /
NC(Cc1ccc(Cl)cc1)c1csc(NC(=O)NCC2CCCCC2)n1 (stereo not given) | / | -9 | / | / | 84* | /
O=C(NCc1cccnc1)C(=O)Nc1nc(C23CC4CC(CC(C4)C2)C3)cs1 | 13 | 9 | 40 | -5 | 22 | 161*
CCc1ccc(/C=C2\SC(=S)N(CCCC(=O)NCCCN3CCOCC3)C2=O)cc1 | / | 62* | / | / | 77 | /
COc1ccc(-c2cc(C(=O)Nc3cc(C)nn3-c3ccccc3)no2)cc1 | -4 | 8 | 5 | 9 | -45 | -3
C/C(CCN1CCc2nc(-c3ccccc3)c(-c3ccccc3)cc2C1)=N\O[C@@H](C)c1cc(-c2c(C)cc(C)cc2C)no1 | 78* | / | 33 | 23 | 5 | 35
Nc1nc2n(n1)C(c1ccco1)CC(c1ccc(Cl)cc1)N2 (stereo not given) | -19 | 13 | -15 | 2 | 24 | 1
COc1ccccc1C#Cc1ccc([C@H]2[C@@H](C#N)N(C(=O)C3CC3)[C@H]2CO)cc1 | / | 66* | / | / | / | /
CC(C)C(=O)Nc1ccc(C(=O)NCc2cccnc2)cc1 | 44 | / | 0 | -19 | 56 | 107*
O=C(Nc1cccc(-c2csc(-c3ccccc3)n2)c1)c1cccs1 | 192* | / | -10 | -8 | 4 | 2
CC(=NNC(=S)N1CC2CCC(CC2)C1)c1cccc(C)n1 | / | -1 | / | 25 | 81* | /
C[C@H]1CCCCO[C@@H](CN(C)Cc2ccc(C(F)(F)F)cc2)[C@@H](C)CN([C@@H](C)CO)C(=O)c2cc(NS(=O)(=O)c3ccc(Cl)cc3)ccc2O1 | / | 102* | / | / | / | /
CC(=O)c1c(C)[nH]c(C(=O)COc2cc(C)ccc2C(C)C)c1C | 17 | / | 34 | -5 | 83 | 103*
Cc1ccccc1-c1cc(C(=O)Nc2sc(C)c(C)c2C(N)=O)c2ccccc2n1 | / | / | 30 | 9 | -1 | 93*
